From PubChem BioAssay (EPA / NIEHS)
Activity calls are given as the source filed them. Rule for the calls: active = hit-call score of the fitted dose curve at least 0.9, where 1 is the maximum; inactive = score below 0.9.

How the values were obtained:
Conditions in all cases: mRNA level, 48 h; actives raise or lower the signal
CYP4A11 (gene 1579) = test: LTEA_HepaRG_CYP4A11: Life Technologies and Expression Analysis (LTEA) Assay for CYP4A11 using HepaRG (AID 2283486)
Outline: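 HepaRG, 48 h chem exposure, 8 conc (100 uM top, half-log), 0.5% DMSO vehicle; qRT-PCR readout, housekeeping-gene normalized; bidirectional curve fit vs DMSO baseline.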

[1] = read-out: Cytochrome P450 3A4 (Homo sapiens) (UniProt P08684); test: LTEA_HepaRG_CYP3A4: Life Technologies and Expression Analysis (LTEA) Assay for CYP3A4 using HepaRG (AID 2283487)
Outline: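 Differentiated HepaRG cells in serum-free induction medium exposed in duplicate for 48 h to 8 half-log concentrations up to 100 uM in 0.5% DMSO. CYP3A4 mRNA measured by qRT-PCR normalized to ACTB, GAPDH and POLR2A; bidirectional fit versus DMSO.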

[2] = read-out: DNA damage-inducible transcript 3 (DDIT3), DDIT3 (gene 1649); test: LTEA_HepaRG_DDIT3: Life Technologies and Expression Analysis (LTEA) Assay for DNA damage-inducible transcript 3 (DDIT3) using HepaRG (AID 2283488)
Outline: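 Differentiated human HepaRG cells in serum-free induction medium were exposed in duplicate for 48 h to 8 concentrations (top 100 uM, half-log steps, 0.5% DMSO). DDIT3 mRNA measured by TaqMan qRT-PCR, normalized to ACTB/GAPDH/POLR2A; bidirectional fit versus DMSO.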

[3] = read-out: Pro-epidermal growth factor (Homo sapiens) (UniProt P01133); test: LTEA_HepaRG_EGF: Life Technologies and Expression Analysis (LTEA) Assay for Epidermal growth factor (EGF) using HepaRG (AID 2283489)
Outline: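 HepaRG, 48 h dosing, 100 uM top, half-log x8, 0.5% DMSO. Readout: TaqMan qRT-PCR (Fluidigm array), housekeeping-normalized. Gain or loss of signal fit vs DMSO.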

[4] = read-out: Early growth response protein 1 (EGR1) transcription factor, EGR1 (gene 1958); test: LTEA_HepaRG_EGR1: Life Technologies and Expression Analysis (LTEA) Assay for Early growth response protein 1 (EGR1) transcription factor using HepaRG (AID 2283490)
Outline: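 Differentiated HepaRG cells in serum-free induction medium exposed 48 hours, duplicate, to 8 half-log concentrations up to 100 uM in 0.5% DMSO. EGR1 mRNA measured by TaqMan qRT-PCR, normalized to ACTB, GAPDH, POLR2A; bidirectional fit versus DMSO.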

[5] = read-out: Ezrin (EZR), EZR (gene 7430); test: LTEA_HepaRG_EZR: Life Technologies and Expression Analysis (LTEA) Assay for Ezrin (EZR) using HepaRG (AID 2283491)
Outline: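 Differentiated human HepaRG cells, 48 h after plating, were exposed in serum-free induction medium for 48 hours to eight half-log concentrations up to 100 uM in 0.5% DMSO. EZR mRNA was measured by TaqMan qRT-PCR, normalized to ACTB, GAPDH and POLR2A, and fitted bidirectionally against DMSO.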

[6] = read-out: Cytochrome P450 3A7 (Homo sapiens) (UniProt P24462); test: LTEA_HepaRG_CYP3A7: Life Technologies and Expression Analysis (LTEA) Assay for CYP3A7 using HepaRG (AID 2283492)
Outline: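 Human HepaRG liver cells, 48 h post-plating, switched to serum-free induction medium and exposed in duplicate for 48 h. Dosing: 100 uM top, half-log dilutions, 8 points, 0.5% DMSO vehicle. Read-out: CYP3A7 mRNA, gain or loss fitted against DMSO baseline.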

CYP3A5 (gene 1577) = test: LTEA_HepaRG_CYP3A5: Life Technologies and Expression Analysis (LTEA) Assay for CYP3A5 using HepaRG (AID 2283493)
Outline: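 Differentiated HepaRG cells in serum-free induction medium were dosed 48 h with test chemicals (8-point half-log series, top 100 uM, 0.5% DMSO, duplicate). CYP3A5 mRNA measured by qRT-PCR, normalized to ACTB, GAPDH, POLR2A; bidirectional fit versus DMSO.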

[7] = read-out: Fatty Acid-Binding Protein 1 (FABP1), FABP1 (gene 2168); test: LTEA_HepaRG_FABP1: Life Technologies and Expression Analysis (LTEA) Assay for Fatty Acid-Binding Protein 1 (FABP1) using HepaRG (AID 2283494)
Outline: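 Differentiated human HepaRG cells exposed 48 h in serum-free induction medium to eight half-log concentrations up to 100 uM (0.5% DMSO), duplicate. FABP1 mRNA by qRT-PCR, normalised to ACTB, GAPDH, POLR2A; bidirectional fitting against DMSO.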

[8] = read-out: Cytochrome P450 4A22 (Homo sapiens) (UniProt Q5TCH4); test: LTEA_HepaRG_CYP4A22: Life Technologies and Expression Analysis (LTEA) Assay for Cytochrome P450 4A22 (CYP4A22) using HepaRG (AID 2283495)
Outline: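 Readout is CYP4A22 transcript induction or loss, quantified by qRT-PCR and normalized to ACTB, GAPDH and POLR2A. Human HepaRG cells receive test chemicals for 48 h at eight half-log concentrations from 100 uM in 0.5% DMSO.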

[9] = read-out: Cytochrome P450 7A1 (Homo sapiens) (UniProt P22680); test: LTEA_HepaRG_CYP7A1: Life Technologies and Expression Analysis (LTEA) Assay for Cytochrome P450 7A1 (CYP7A1) using HepaRG (AID 2283496)
Outline: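 Gene expression endpoint in human HepaRG liver cells treated for 48 h with test chemicals (up to 100 uM, 0.5% DMSO). Values come from bidirectional concentration-response fitting versus DMSO.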

[10] = read-out: Glutathione S-Transferase (GSTA2), GSTA2 (gene 2939); test: LTEA_HepaRG_GSTA2: Life Technologies and Expression Analysis (LTEA) Assay for Glutathione S-Transferase (GSTA2) using HepaRG (AID 2283497)
Outline: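 Differentiated human HepaRG cells were exposed in duplicate for 48 h in serum-free induction medium, 8 points from 100 uM top in half-log steps, 0.5% DMSO. GSTA2 mRNA was measured by TaqMan qRT-PCR, normalized to ACTB, GAPDH and POLR2A; bidirectional fit versus DMSO.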

[11] = read-out: Glutamate-cysteine ligase catalytic (GCLC), GCLC (gene 2729); test: LTEA_HepaRG_GCLC: Life Technologies and Expression Analysis (LTEA) Assay for Glutamate-cysteine ligase catalytic (GCLC) using HepaRG (AID 2283498)
Outline: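 Differentiated HepaRG cells exposed 48 h in serum-free induction medium, eight-point half-log series topping at 100 uM in 0.5% DMSO, duplicates. GCLC mRNA by qRT-PCR normalized to ACTB, GAPDH and POLR2A, fitted bidirectionally versus DMSO.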

[12] = read-out: growth arrest and DNA damage 45 (GADD45G), GADD45G (gene 10912); test: LTEA_HepaRG_GADD45G: Life Technologies and Expression Analysis (LTEA) Assay for growth arrest and DNA damage 45 (GADD45G) using HepaRG (AID 2283499)
Outline: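 Gain or loss of GADD45G mRNA, quantified by TaqMan qRT-PCR against three housekeeping genes, is fitted in both directions relative to 0.5% DMSO. Human HepaRG cultures receive test chemical for 48 h at up to 100 uM.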

[13] = read-out: Glutamate-cysteine ligase regulatory (GCLM), GCLM (gene 2730); test: LTEA_HepaRG_GCLM: Life Technologies and Expression Analysis (LTEA) Assay for Glutamate-cysteine ligase regulatory (GCLM) using HepaRG (AID 2283500)
Outline: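 Differentiated human HepaRG cells exposed 48 h in serum-free induction medium to 8-point half-log concentrations (top 100 uM, 0.5% DMSO), in duplicate. GCLM mRNA quantified by qRT-PCR, normalized to ACTB, GAPDH, POLR2A; bidirectional fitting versus DMSO.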

[14] = read-out: Glutathione S-transferase M3 (GSTM3), GSTM3 (gene 2947); test: LTEA_HepaRG_GSTM3: Life Technologies and Expression Analysis (LTEA) Assay for Glutathione S-transferase M3 (GSTM3) using HepaRG (AID 2283501)
Outline: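 HepaRG, plated 48 h, then serum-free induction medium; test chemical 48 h, duplicate; 100 uM top, half-log x8, 0.5% DMSO. Read-out: GSTM3 mRNA (TaqMan qRT-PCR, Fluidigm array). Bidirectional fit vs DMSO.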

[15] = read-out: Heat shock 70 kDa protein 1 (HSPA1A), gene 3303; test: LTEA_HepaRG_HSPA1A: Life Technologies and Expression Analysis (LTEA) Assay for Heat shock 70 kDa protein 1 (HSPA1A) using HepaRG (AID 2283502)
Outline: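 Differentiated human HepaRG cells in serum-free induction medium were exposed in duplicate for 48 h to eight concentrations (top 100 uM, half-log steps, 0.5% DMSO). HSPA1A mRNA was quantified by qRT-PCR, normalized to ACTB, GAPDH and POLR2A, and fitted bidirectionally against DMSO.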

[16] = read-out: Hypoxia-inducible factor 1-alpha (Homo sapiens) (UniProt Q16665); test: LTEA_HepaRG_HIF1A: Life Technologies and Expression Analysis (LTEA) Assay for Hypoxia-inducible factor 1 (HIF1A) Trancription factor using HepaRG (AID 2283503)
Outline: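 HepaRG, 48 h exposure, 8-pt half-log series from 100 uM, 0.5% DMSO vehicle, duplicates. Readout: HIF1A transcript by qRT-PCR (Fluidigm array), housekeeping-normalised. Bidirectional curve fit vs DMSO baseline.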

[17] = read-out: 3-Hydroxy-3-Methylglutaryl-CoA Synthase 2 (HMGCS2), HMGCS2 (gene 3158); test: LTEA_HepaRG_HMGCS2: Life Technologies and Expression Analysis (LTEA) Assay for 3-Hydroxy-3-Methylglutaryl-CoA Synthase 2 (HMGCS2) using HepaRG (AID 2283504)
Outline: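 HepaRG, plated 48 h then switched to serum-free induction media; cmpd 8-pt, max 100 uM, 1/2-log, 0.5% DMSO, n=2, 48 h. HMGCS2 mRNA by Fluidigm TaqMan qRT-PCR, ACTB/GAPDH/POLR2A norm; bidirectional fit vs DMSO.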

HGF (gene 3082) = test: LTEA_HepaRG_HGF: Life Technologies and Expression Analysis (LTEA) Assay for Hepatocyte Growth Facto (HGF) using HepaRG (AID 2283505)
Outline: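 Read-out is HGF transcript level by qRT-PCR, normalized to three housekeeping genes, fitted bidirectionally against 0.5% DMSO vehicle. Human HepaRG cells received test chemicals for 48 h at up to 100 uM.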

Measured: AC50

Hypoxia-inducible factor 1-alpha (Homo sapiens), sequence (Q16665 whole entry, looked up): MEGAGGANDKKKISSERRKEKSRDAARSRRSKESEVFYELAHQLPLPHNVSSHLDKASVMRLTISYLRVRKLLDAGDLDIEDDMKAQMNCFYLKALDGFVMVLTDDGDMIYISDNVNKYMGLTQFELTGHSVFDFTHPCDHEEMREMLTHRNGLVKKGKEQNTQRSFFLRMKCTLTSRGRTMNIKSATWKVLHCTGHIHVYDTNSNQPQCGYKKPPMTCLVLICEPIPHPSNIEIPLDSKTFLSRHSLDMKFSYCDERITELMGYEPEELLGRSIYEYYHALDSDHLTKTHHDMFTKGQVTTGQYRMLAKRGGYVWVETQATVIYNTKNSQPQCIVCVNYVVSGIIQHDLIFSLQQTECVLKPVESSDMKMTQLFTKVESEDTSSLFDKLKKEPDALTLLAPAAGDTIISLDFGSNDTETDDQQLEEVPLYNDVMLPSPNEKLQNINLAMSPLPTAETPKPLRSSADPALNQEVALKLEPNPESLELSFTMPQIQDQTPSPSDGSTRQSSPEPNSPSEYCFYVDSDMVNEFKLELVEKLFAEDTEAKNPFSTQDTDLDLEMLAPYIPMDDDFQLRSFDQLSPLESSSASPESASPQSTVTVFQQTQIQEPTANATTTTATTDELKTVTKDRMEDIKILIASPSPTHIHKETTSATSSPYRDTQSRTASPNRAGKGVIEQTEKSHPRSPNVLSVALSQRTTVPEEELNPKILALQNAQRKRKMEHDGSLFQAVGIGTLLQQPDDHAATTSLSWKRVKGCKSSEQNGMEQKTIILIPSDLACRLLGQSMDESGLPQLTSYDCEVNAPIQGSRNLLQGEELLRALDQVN
Cytochrome P450 3A4 (Homo sapiens), sequence (P08684 whole entry, looked up): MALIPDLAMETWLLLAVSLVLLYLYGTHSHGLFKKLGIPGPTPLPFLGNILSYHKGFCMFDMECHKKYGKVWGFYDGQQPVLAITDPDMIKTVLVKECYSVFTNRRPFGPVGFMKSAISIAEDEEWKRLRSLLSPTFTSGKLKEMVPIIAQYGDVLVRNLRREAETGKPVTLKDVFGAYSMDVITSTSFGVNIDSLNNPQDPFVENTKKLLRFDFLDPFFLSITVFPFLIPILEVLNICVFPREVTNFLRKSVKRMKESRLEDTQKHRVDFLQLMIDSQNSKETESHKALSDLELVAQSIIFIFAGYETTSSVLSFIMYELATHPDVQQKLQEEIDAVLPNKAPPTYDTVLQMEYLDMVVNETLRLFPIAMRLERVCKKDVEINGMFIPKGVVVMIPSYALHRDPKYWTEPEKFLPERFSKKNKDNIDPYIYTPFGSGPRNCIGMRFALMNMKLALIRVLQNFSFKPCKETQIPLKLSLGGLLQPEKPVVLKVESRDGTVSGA
Cytochrome P450 3A7 (Homo sapiens), sequence (P24462 whole entry, looked up): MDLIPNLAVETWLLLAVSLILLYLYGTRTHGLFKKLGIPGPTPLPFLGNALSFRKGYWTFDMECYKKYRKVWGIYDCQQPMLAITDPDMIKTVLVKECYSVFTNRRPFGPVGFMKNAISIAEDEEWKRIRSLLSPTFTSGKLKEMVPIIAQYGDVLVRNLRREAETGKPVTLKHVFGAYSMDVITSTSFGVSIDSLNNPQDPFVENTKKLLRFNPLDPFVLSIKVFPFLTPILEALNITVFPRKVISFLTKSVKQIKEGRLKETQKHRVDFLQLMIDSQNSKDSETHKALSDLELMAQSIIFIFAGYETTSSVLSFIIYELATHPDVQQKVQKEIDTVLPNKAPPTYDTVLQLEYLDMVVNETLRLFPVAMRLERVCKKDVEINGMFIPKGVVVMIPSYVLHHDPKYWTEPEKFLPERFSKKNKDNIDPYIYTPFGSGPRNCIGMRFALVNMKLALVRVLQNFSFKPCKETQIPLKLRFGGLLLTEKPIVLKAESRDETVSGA

CCCCCCCCn1sccc1=O
active: CYP4A11 (gene 1579) 91.1 µM | [1] 81.4 µM | [6] 89.1 µM | CYP3A5 (gene 1577) 83.1 µM | [8] 78.9 µM | [9] 82.2 µM | [17] 84.8 µM | HGF (gene 3082) 81.3 µM
inactive: all other assays above

[Cl-].[Cl-].[Hg+2]
active: [12] 24.1 µM
inactive: all other assays above

CCCCC(CC)COC(=O)c1ccc(C(=O)OCC(CC)CCCC)c(C(=O)OCC(CC)CCCC)c1 (stereo not given)
inactive: all assays above

Cc1cccc(N)c1N
active: CYP4A11 (gene 1579) 86.1 µM | CYP3A5 (gene 1577) 11.1 µM | [7] 62.6 µM | [8] 50 µM | [9] 46 µM | [10] 50 µM | [12] 50 µM | [17] 50 µM
inactive: all other assays above

c1ccc2c(c1)oc1ccccc12
inactive: all assays above

Oc1ccccc1Cl
inactive: all assays above

CC(O)CCO (stereo not given)
inactive: all assays above
